# Measurements reported in PubChem BioAssay AID588501 (NMMLSC, 2011).
# In all, about 360,000 compounds went through this assay and about 420 (0.12%) were called active. Cut-off read from the data, not from the text of the source: active = inhibition above about 30%; inconclusive = no clear call, values can overlap the other calls; inactive = below that. This excerpt belongs to a sample that is enriched for actives.
# Molecular target: Lethal factor (Bacillus anthracis) (UniProt P15917)
# Test: Bacillus anthracis LF protease inhibitors, primary screen, biochemical, multiplex microsphere, MLPCN library (AID 588501); note: plate controls were buffer without enzyme for full effect and enzyme alone for no effect
# Settings: multiplex microsphere protease cleavage assay, at 10 µM, hits give high values
# Sequence of Lethal factor (Bacillus anthracis) (P15917 whole entry, looked up): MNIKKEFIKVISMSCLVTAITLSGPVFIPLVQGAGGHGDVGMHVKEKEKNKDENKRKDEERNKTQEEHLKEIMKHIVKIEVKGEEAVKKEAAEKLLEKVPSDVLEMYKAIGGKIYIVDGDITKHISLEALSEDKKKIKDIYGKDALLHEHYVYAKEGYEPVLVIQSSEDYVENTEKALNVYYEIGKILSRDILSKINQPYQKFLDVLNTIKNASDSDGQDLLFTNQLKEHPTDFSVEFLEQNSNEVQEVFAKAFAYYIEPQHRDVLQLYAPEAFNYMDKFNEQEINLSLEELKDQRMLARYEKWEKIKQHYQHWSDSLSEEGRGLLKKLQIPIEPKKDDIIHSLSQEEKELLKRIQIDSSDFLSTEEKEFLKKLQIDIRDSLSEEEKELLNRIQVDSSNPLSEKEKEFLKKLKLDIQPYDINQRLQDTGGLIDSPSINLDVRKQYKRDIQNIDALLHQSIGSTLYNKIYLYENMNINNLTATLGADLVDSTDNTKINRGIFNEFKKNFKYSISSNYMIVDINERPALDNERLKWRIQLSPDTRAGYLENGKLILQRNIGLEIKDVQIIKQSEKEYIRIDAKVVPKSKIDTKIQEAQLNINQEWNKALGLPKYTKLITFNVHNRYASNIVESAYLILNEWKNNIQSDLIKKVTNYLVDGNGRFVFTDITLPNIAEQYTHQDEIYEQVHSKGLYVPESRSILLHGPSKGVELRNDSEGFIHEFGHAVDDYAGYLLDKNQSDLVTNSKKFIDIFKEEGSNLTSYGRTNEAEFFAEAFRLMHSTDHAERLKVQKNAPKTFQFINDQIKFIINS
row,SMILES,inhibition
1,NNc1nc2c(Cl)cccc2s1,-1.6% (inactive)
2,Cn1cc(CCC(=O)N2CCCC(C(=O)c3ccc(C(C)(C)C)cc3)C2)cn1 (stereo not given),-0.9% (inactive)
3,OCC1(Cc2ccccc2C(F)(F)F)CCN(Cc2cccc3cnccc23)CC1,-3.3% (inactive)
4,OCC[C@H]1C[C@@H](O)[C@H](O)[C@@]2(OCCc3ccccc32)O1,3.4% (inactive)
5,Cc1ccc(NC(=O)C2CCN(S(=O)(=O)c3ccc4c(c3)NC(=O)CO4)CC2)cc1C,1.3% (inactive)
6,CCC(C)(C(=O)Nc1ccccc1C)N(C(=O)CNC(C)=O)c1ccc(C)cc1 (stereo not given),0.5% (inactive)
7,COCCn1nnnc1CN1CCC(NC(=O)Nc2cccc(OC)c2)CC1,0.1% (inactive)
8,COc1ccc2[nH]c(=O)c(C3c4cc(OC)c(OC)cc4CCN3C(=O)c3ccco3)cc2c1 (stereo not given),-1.5% (inactive)
9,O=C(C[n+]1cc(Br)cc2ccccc21)c1ccc(F)cc1,36.5% (active)
10,CCOC(=O)N1CCN(C(=O)c2ccc3c(=O)n(CCc4ccc(OC)c(OC)c4)c(=O)[nH]c3c2)CC1,-2.6% (inactive)
11,CCc1ccccc1NC(=O)CSc1nnc(CCNC(=O)OC(C)(C)C)o1,-3.1% (inactive)
12,COc1c(C(=O)N2CCCC2)ccc2ccccc12,2.3% (inactive)
13,O=S(=O)(NC1CCCC1)c1ccc(-n2cnnn2)cc1,-2% (inactive)
14,CCCCNc1ccc(C(=O)Nc2cccc(C)n2)cc1[N+](=O)[O-],-4.4% (inactive)
15,O=C1N[C@@H](Cc2ccccc2)C(=O)N2[C@H]1C[C@]1(Br)c3ccccc3N(S(=O)(=O)c3ccccc3)[C@H]21,-0.3% (inactive)
16,COc1ccc(N2CCN(C(=O)c3ccccc3NC(=O)C3=C(C)OCCS3)CC2)cc1,1.2% (inactive)
17,NS(=O)(=O)c1ccc(CCNC(=O)c2ccc(Cl)c(S(=O)(=O)N3CCCCCC3)c2)cc1,-0.9% (inactive)
18,O=C(N/C(=C\c1ccc([N+](=O)[O-])cc1)C(=O)N1CCCCC1)c1ccco1,14.4% (inactive)
19,Cc1ccc(OCC(=O)N2CCN(C(=O)c3cccnc3)CC2)cc1,-7.8% (inactive)
20,O=C(Nc1cccc(F)c1)NC1CCCc2ccccc21 (stereo not given),0.6% (inactive)
21,O=c1oc2ccccc2c(CNc2ccccc2)c1[N+](=O)[O-],7.9% (inactive)
22,CC(=NNC(=S)N1CCCCCC1)c1ccccn1,50% (active)
23,COc1cc(/C=C2\SC(=O)NC2=O)ccc1OCc1ccc(Cl)nc1,0.2% (inactive)

row,SMILES,inhibition
1,Cc1cccc(C)c1NC(=O)CNC(=O)c1ccc(N2CCOCC2)c([N+](=O)[O-])c1,-3% (inactive)
2,O=C(NNC(=O)c1ccccc1[N+](=O)[O-])Nc1ccccc1C(F)(F)F,-1.8% (inactive)
3,O=C(NCc1ccccc1)C1C(=O)N(Cc2ccccc2)C(=O)C1C1(O)CCCC1 (stereo not given),1.3% (inactive)
4,O=C(NNC1=NCCC1)c1cccc(S(=O)(=O)N2CCCCC2)c1,-3.2% (inactive)
5,NS(=O)(=O)c1ccc(-c2ccc(/C=C3\SC(=O)NC3=O)o2)cc1,-4.1% (inactive)
6,COc1ccccc1N1CCN(CC(=O)NC(=O)NCc2ccco2)CC1,2.9% (inactive)
7,CCCc1cc(=O)[nH]c(SCc2ccc(C#N)cc2)n1,2.2% (inactive)
8,Cc1ccc(CSCCNC(=O)CN(c2ccc(F)cc2)S(C)(=O)=O)cc1,3% (inactive)
9,COc1ccc(CN2CC(C(=O)NCCN3CCN(c4ccccc4F)CC3)CC2=O)cc1 (stereo not given),-1.5% (inactive)
10,CN1/C(=c2/s/c(=C3/C(=O)N(c4ccccc4)NC3=Nc3ccccc3)n(C)c2=O)C(C)(C)c2ccccc21,-14.6% (inactive)
11,COc1ccc(CCNC(=O)CN(c2ccccc2)S(C)(=O)=O)cc1,3.6% (inactive)
12,O=C(Nc1cccc(F)c1)c1coc(=O)c(Br)c1,0.1% (inactive)
13,CCc1ccc(NC(=O)CS(=O)CC(=O)NCCCc2ccccc2)cc1 (stereo not given),-1.4% (inactive)
14,Nc1ncnc2c1cnn2C1CC(O)C(CO)O1 (stereo not given),-1.1% (inactive)
15,O=C(CN1CCCCCC1)Nc1c(Cl)cc(Cl)cc1Cl,37.6% (active)
16,CC(=O)c1nn(-c2ccc(C)cc2)cc1C(=O)c1cccc(Br)c1,-8.2% (inactive)
17,NC1=NC(=O)S/C1=C\c1ccc(O)cc1,-0.1% (inactive)
18,CCN(CC)C(=O)C1=C(C)N(Cc2ccc(OC)cc2)C(=O)C(CC(=O)NCCCCc2ccccc2)C1 (stereo not given),-3.9% (inactive)
19,CCOC1=C2[C@H]([C@H]3C(=O)N(c4ccccc4)C(=O)[C@H]3C1)[C@@H](c1ccccc1)N(S(=O)(=O)c1ccc(C)cc1)[C@H]2c1ccccc1,4.4% (inactive)
20,CC(=O)Nc1ccc(Oc2ccc3c(c2)C(=O)NC3=O)cc1,30.3% (active)
21,COc1ccc(Br)cc1CNCCc1cccc(Cl)c1,43.6% (active)
22,Cc1ccccc1N1CCN(C2CCCN(C(=O)c3ocnc3C)C2)CC1 (stereo not given),-3.3% (inactive)
23,Cc1noc(C)c1CSc1nnc2ccc3ccccc3n12,-0.1% (inactive)

row,SMILES,inhibition
1,COc1ccccc1C(=O)Nc1ccnn1C1CCN(C(=O)C(C)(C)C)CC1,-1.9% (inactive)
2,Cc1c(Cl)c([N+](=O)[O-])nn1CC(=O)NCC1CCCO1 (stereo not given),-2.9% (inactive)
3,O=C(NCc1ccncc1)C(=O)NCC1OCCN1S(=O)(=O)c1ccc(Br)cc1 (stereo not given),-6.7% (inactive)
4,NCCCCCC(=O)N/N=C/c1ccc2nccnc2c1,43.2% (active)
5,CNC[C@H]1Oc2c(NC(=O)C3CCCCC3)cccc2C(=O)N([C@H](C)CO)C[C@@H]1C,-2.2% (inactive)
6,COc1cc(NC(=O)CSc2nnc3ccc(-c4ccncc4)nn23)cc(OC)c1,-3.6% (inactive)
7,CCCCC(CC)CNCc1cccn1CCN1CCOCC1 (stereo not given),9% (inactive)
8,COc1ccccc1C1CCN(C(=S)Nc2ccc(Br)cc2)CC1,49.5% (active)
9,CC(C)(C)c1ccc(C(=O)N2CCN(CCNC(=O)C(=O)Nc3ccc(F)cc3)CC2)cc1,-3.8% (inactive)
10,COc1ccc(N(CC(=O)NCCSCc2cccc(Cl)c2)S(C)(=O)=O)cc1,34.3% (active)
11,COc1ccc(-n2c(O)c(C=NCC(c3ccco3)N3CCCC3)c3ccccc3c2=O)cc1OC (stereo not given),0% (inactive)
12,COC(=O)Cc1ccc(N(Cc2ccccc2F)S(=O)(=O)c2ccc(Br)cc2)cc1,-0.1% (inactive)
13,COC(=O)CNS(=O)(=O)c1ccc(Cc2ccc(S(=O)(=O)NCC(=O)OC)cc2)cc1,-2.1% (inactive)
14,Oc1ccccc1N1CCN(C(=S)NCc2ccccc2)CC1,-2.2% (inactive)
15,O=C(COc1ccc2c(C(F)(F)F)cc(=O)oc2c1)Nc1ccc2c(c1)OCCO2,-1.9% (inactive)
16,CCc1nc2ccc(C(=O)NC3CCN(Cc4ccccc4)CC3)cn2c1N(C)CCN1CCOCC1,-2.5% (inactive)
17,CC1CCN(CC(=O)Nc2nccs2)CC1,-13.6% (inactive)
18,CC1=NNC(=O)C1CCC(=O)N/N=C\c1ccc(Cl)c(Cl)c1 (stereo not given),-7.6% (inactive)
19,COc1cc(Cl)ccc1OCc1cc(C(=O)N2CC[C@@H]3CCCC[C@H]3C2)no1,0.9% (inactive)
20,COc1ccc([C@H]2CC(=O)C[C@@H](CCn3cc(CC4CCCC4)nn3)O2)cc1,-2.3% (inactive)
21,NC1=NC(=O)C(Cc2cccc(Cl)c2Cl)S1 (stereo not given),-6.2% (inactive)
22,CN1C(=O)/C(=C\c2ccc(-c3ccccc3)o2)SC1=S,30.1% (active)
23,O=C(NCc1ccccc1Cl)NC(=O)c1csc([N+](=O)[O-])c1,-4.7% (inactive)

row,SMILES,inhibition
1,Brc1ccc2ncnc(NCc3cccnc3)c2c1,42.4% (active)
2,C/C=C/C(=O)Nc1nnc(C(C)C)s1,-0.2% (inactive)
3,O=C(O)c1ccc(N/N=C/c2ccc3ncccc3c2)cc1,-1.5% (inactive)
4,CC(C)NC(=O)COCc1cc(-c2ccc3c(c2)OCO3)on1,-4.5% (inactive)
5,Cc1cc(C)c(CN2CCN(C(=O)Cn3ccc(NC(=O)OCc4ccccc4)nc3=O)CC2)c(C)c1,-0.5% (inactive)
6,CCCCC(NS(=O)(=O)c1ccc(C)cc1)C(=O)Oc1ccc2c3c(c(=O)oc2c1)CCC3 (stereo not given),-6.2% (inactive)
7,Cc1ccc(-c2csc(N3CCN(c4cc5c(cc4Cl)nc(-c4ccncc4)n5CCOCCO)CC3)n2)cc1,-0.9% (inactive)
8,CC(C)OCCCNC(=O)c1ccc(C2SCC(=O)N2Cc2ccco2)cc1 (stereo not given),0.6% (inactive)
9,COCCNC(=O)C(c1ccc(O)cc1)N(C(=O)CCC(=O)Nc1nccs1)c1ccc(C)cc1 (stereo not given),-7% (inactive)
10,COC(=O)CSc1ncnc2c1cnn2-c1ccc(C)cc1C,-4.4% (inactive)
11,CCC(=O)N1Cc2cc(C(=O)NCc3cccc(F)c3)nc(-c3cccc(C4=CCCC4)c3)c2[C@H]1CCO,-8.3% (inactive)
12,CCOC(=O)[C@H]1[C@H]2COc3ccc(C)cc3[C@@H]2N2C(=O)CN(Cc3ccc(F)cc3)C(=O)[C@@]12C,-3.6% (inactive)
13,CC(=O)NCCC(=O)Nc1cc(S(=O)(=O)N2CCCCC2)ccc1Oc1cccc(C)c1,-3.6% (inactive)
14,CN(CC(=O)NCCc1ccccc1)S(=O)(=O)c1cnc[nH]1,-0.9% (inactive)
15,COc1ccc(CC(=O)NC(C)c2ccc(Cl)c(Cl)c2)cc1S(=O)(=O)N1CCOCC1 (stereo not given),1.2% (inactive)
16,Cc1cc(C)cc(OCc2nnc(SCC(=O)OC3CCCCC3)o2)c1,-14.4% (inactive)
17,O=C(NC1CCCC1)C(c1ccco1)N(C(=O)c1ccco1)c1ccc(F)cc1 (stereo not given),-0.3% (inactive)
18,COC(=O)c1ccc(NC(=O)C23CC4CC(C2)CC(n2cnc(Cl)n2)(C4)C3)cc1,-3.6% (inactive)
19,OC(c1ccccc1)C(CN1CCOCC1)c1ccccc1 (stereo not given),-9.8% (inactive)
20,CC(C)N(C(=O)Cn1cc(SCC(=O)N2CCCC2)c2ccccc21)C(C)C,-0.2% (inactive)
21,COC(=O)c1ccc2nc(-c3ccc(C)cc3)c(Cc3ccc(OC)cc3C)n2c1,2.1% (inactive)
